Compounds with a hit are over-represented: about 1.4% of the library has one in this group of screens.
AmpC inh detg = qHTS Inhibitors of AmpC Beta-Lactamase (assay with detergent). P00811. Potency, µM (top dose mostly 114 µM), for the others: at the top dose activity change, negative = inhibition, hits mostly inhibitors. 0.041% of 370,000 active. AmpC hydrolysis of nitrocefin, absorbance 480 nm, 0.01% Triton;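 note: potency is the fitted concentration of half-maximal effect; 0% = no-compound wells and -100% = no-enzyme wells; nearly all actives have a fitted effect of over 25% in size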
Target sequence (P00811 whole entry, looked up): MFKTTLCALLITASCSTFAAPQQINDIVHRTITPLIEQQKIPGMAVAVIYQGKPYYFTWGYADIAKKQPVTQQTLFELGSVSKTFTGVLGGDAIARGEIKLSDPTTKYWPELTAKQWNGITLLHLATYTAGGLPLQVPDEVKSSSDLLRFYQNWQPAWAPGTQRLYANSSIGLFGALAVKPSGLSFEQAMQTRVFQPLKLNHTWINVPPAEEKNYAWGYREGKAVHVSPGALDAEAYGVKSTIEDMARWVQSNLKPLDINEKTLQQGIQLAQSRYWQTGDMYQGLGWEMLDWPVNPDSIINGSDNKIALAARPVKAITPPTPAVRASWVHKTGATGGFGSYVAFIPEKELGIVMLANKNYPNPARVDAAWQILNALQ
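AmpC (5.3 nM in the dispensed reagent) in 20 mM phosphate pH 7.0 with 0.01% (detergent screen) or 0.0001% Triton X-100 was preincubated with compounds for 15 min at room temperature. Nitrocefin was then added from an 800 uM solution, and hydrolysis was followed at 480 nm.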
Giardia FBPA inh = qHTS Assay for Inhibitors of Fructose-1,6-bisphosphate Aldolase from Giardia Lamblia; A8B2U2; purified Giardia FBPA; Potency, µM (doses to about 59.6 µM), for the others: at the highest dose activity, negative = inhibition, most hits filed as inhibitors; 0.71% of 290,000 active; AID 2451, 2010; note: potency is the fitted concentration of half-maximal effect; % is set by controls: 0 for no effect and ±100 for the full control effect; nearly all actives have a fitted effect of over 55% in size
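40 nM FBPA preincubated 10 min at RT with compound (up to 57.5 uM final), then substrate plus GAPDH/TPI/NAD/arsenate coupling and diaphorase/resazurin added. Fluorescence read after 20 min at RT, 525/598 nm.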
NS1 function inh = qHTS Assay for Inhibitors of Influenza NS1 Protein Function | Potency, µM (titrated, usually from 46.1 µM), for the others: at the top dose activity, positive = more growth | 0.4% of 270,000 active; calls by dose curve; note: potency is the fitted concentration of half-maximal effect; actives are rising curves; nearly all actives have a fitted effect of over 50% in size
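In this qHTS, NS1 from influenza A is expressed in budding yeast, where it slows growth. Cells are switched from glucose to 2% galactose medium (pH 6.0, -URA), treated with compound, and growth recovery is read at OD600.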
AmpC inh no detg = qHTS Inhibitors of AmpC Beta-Lactamase (assay without detergent). AmpC nitrocefin hydrolysis, absorbance 480 nm, 0.0001% Triton. 0.52% of 330,000 active. P00811. Potency, µM (series often up to 57.1 µM), for the others: at the top dose activity change, negative = inhibition, most hits filed as inhibitors;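 note: potency is the fitted concentration of half-maximal effect; plate controls were no compound for no effect and no enzyme for full effect; nearly all actives have a fitted effect of over 20% in size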
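20 mM phosphate pH 7.0 + 0.01% (detergent screen) or 0.0001% Triton X-100; 5.3 nM AmpC reagent; cpd preinc 15 min RT; nitrocefin (800 uM stock) to start; A480 q20 s × 4 min; Activity was normalised to no-enzyme and no-compound control wells.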
SARS PLpro yeast-1 = qHTS of Yeast-based Assay for SARS-CoV PLP | S. cerevisiae expressing SARS-CoV PLpro, growth rescue | Potency, µM (doses to about 32.9 µM), for the others: at the highest dose activity, positive = growth rescue, most hits filed as activators | 0.19% of 330,000 active | AID 485353, 2010; calls by dose curve; note: potency is the fitted concentration of half-maximal effect; 0% is about no effect; nearly all actives have a fitted effect of over 55% in size
SARS PLpro yeast-2 = qHTS of Yeast-based Assay for SARS-CoV PLP: Hit Validation. AID 652038, 2013. calls only. shares compounds with SARS PLpro yeast-1. 19% of 1,000 active. yeast expressing SARS-CoV PLpro, growth phenotype rescue; call rule not given here
* marks the source's active call; other numbers are inactive results; i = inactive; ? = inconclusive; nt = no result given; + = active, no number; [ ] = dose if it differs, or a comment. Unless noted, calls come from the whole dose curve; as a rule, active = well fitted curve in the direction sought with a large enough effect; inconclusive = small, poorly fitted or top-dose-only effect, or another doubt; inactive = no such curve, though single readings can be large; an effect the other way counts as inactive or inconclusive.

SMILES	AmpC inh detg	Giardia FBPA inh	NS1 function inh	AmpC inh no detg	SARS PLpro yeast-1	SARS PLpro yeast-2
N#Cc1c(N2CCN(C(=O)c3ccccc3Cl)CC2)nc(-c2ccccc2)c2c1CCCC2	2%	2%	27%	4%	3.5µM*	i
CCOc1cc(N2CCOCC2)c(OCC)cc1NC(=O)COC(=O)c1ccccc1C	-11%	-2%	28%	46%	27%	nt
Cc1ccc(S(=O)(=O)CCC(=O)OCCOc2cccc(Br)c2)cc1	-8%	nt	nt	13%	4%	nt
CCOC(=O)N1CCN(C(=O)CCS(=O)(=O)c2cc3c(cc2Cl)NC(=O)CO3)CC1	-1%	-10%	-7%	-20%	?	i
COc1ccc(S(=O)(=O)N(CC(=O)Nc2cccc(C)c2)c2ccc(C)cc2)cc1OC	4%	nt	nt	nt	nt	nt
C=CCc1cccc2cc(C(=O)N3CCOCC3)c(=O)oc12	5%	11%	-11%	-4%	4%	nt
COc1ccc2nc(SCC(=O)N3CC(=O)Nc4ccccc43)c(C#N)cc2c1	?	-11%	5%	-52%	?	i
Cc1cc(C(=O)N/N=C/c2cc(N=Nc3ccccc3)ccc2O)n[nH]1	-11%	-8%	-4%	-12%	7.9µM*	i
Cc1cccc(NC(=O)NC2CCCCCCC2)c1	2%	nt	-26%	-55%	-4%	nt
COCCNC(=S)NC(=O)CC12CC3CC(CC(C3)C1)C2	-11%	-1%	0%	-35%	?	+
O=C(N/N=C/c1sc2ccccc2c1O)c1cccc2ccccc12	-1%	-4%	9%	-41%	2.8µM*	i
COc1ccc(NC(=O)CSc2ccc(-c3ccccn3)nn2)cc1OC	-3%	-20%	2%	-15%	10µM*	i
COc1ccc(/C=N/NC(=O)c2nc(-c3ccccc3)cc(-c3ccccc3)n2)cc1OC	?	5%	15%	39%	-16%	nt
COc1cc(/C=C/C(=O)OCC(=O)N2CCC(C)CC2)ccc1OCC#N	0%	nt	nt	12%	-4%	nt
COc1cccc(-n2nnc3c(=O)n(CC(=O)OCc4ccccc4)cnc32)c1	16%	1%	13%	-16%	?	i
Cc1cccc(-n2c(O)c(/C=N/NC(=O)c3ccccc3Cl)c3ccccc3c2=O)n1	-12%	-26%	?	-28%	14µM*	i
Cc1nc(N/N=C\c2ccc3c(c2)OCO3)sc1C	?	3%	-31%	-27%	7.1µM*	+
OCC1OC(Oc2cccc3ccccc23)C(O)C(O)C1O (stereo not given)	-3%	2%	3%	-12%	0%	nt
Nc1c(S(=O)(=O)c2cc(Cl)ccc2Cl)c2nc3ccccc3nc2n1CCN1CCOCC1	1%	-8%	26%	183%	-9%	nt
CC(Sc1nnc(NCc2ccccc2)s1)C(=O)Nc1ccc2c(c1)C(=O)c1ccccc1C2=O (stereo not given)	3%	-1%	?	-57%	?	+
Cc1cc(C)nc(SCc2nnc(SCC(=O)Nc3ccccc3C)n2Cc2ccco2)n1	-9%	3%	-7%	25%	1%	nt
O=C(Oc1c(Cl)cc(Cl)c2cccnc12)c1cccs1	?	-7%	-17%	-23%	nt	?
CC(=O)Nc1ccc(C=NNc2ccc([N+](=O)[O-])cc2S(=O)(=O)Nc2ccccc2C(=O)O)cc1	nt	nt	nt	-31%	-14%	nt
COc1ccc(S(=O)(=O)N2CCCCC2)cc1C(C)C	4%	5%	-52%	30%	?	i
CC(=Nc1ccccc1)C1=C(O)COC1=O	?	-1%	6%	-13%	?	i
CC(=O)C(Sc1nc(N(C)C)nc(N(C)C)n1)C(=O)Nc1ccccc1 (stereo not given)	?	13%	-1%	-9%[2.29 µM]	-1%	nt
CCN(CC)S(=O)(=O)c1ccc(N/N=C/c2ccc(O)cc2O)nc1	9%	?	11%	-4%	5µM*	i
Cc1ccc(S(=O)(=O)NC(C(=O)Oc2cc3oc(=O)cc(C)c3cc2Cl)C(C)C)cc1 (stereo not given)	-1%	-5%	2%	-26%	22µM*	?

Screening results deposited in PubChem by National Center for Advancing Translational Sciences (NCATS).
